Source: PubChem BioAssay (NCATS)
Results filed as inconclusive are left out. A number with no mark means an inactive call. The call rests on the fitted dose curve; in most records, active means well fitted inhibition curve with a large enough effect; inconclusive means small, poorly fitted or top-dose-only effect; inactive means flat fitted curve, though single readings scatter.

Experiment: qHTS to identify inhibitors of the type 1 interferon - major histocompatibility complex class I in skeletal muscle: primary screen against the NCATS LOPAC collection (AID 1347405);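 further: lytic HiBiT luminescence reporting HLA-B protein level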
Conditions: iHSKM muscle cells, IFN-b-induced MHC-I HiBiT luminescence, 24 h; series mostly up to 45.9 µM; activity change, negative = inhibition: at the top concentration
Outline: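 CRISPR-engineered immortalized human myoblasts (C25cl48) with HiBiT fused to endogenous HLA-B*08:01, stimulated with 4 ng/ml IFN-beta. LOPAC compounds tested as a 7-point 1:4.3 titration (top 46 uM final), 24 h at 37 C; lytic HiBiT luminescence read.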
On the % scale 0 is the no-effect control and ±100 the full control effect.

SMILES	activity change, negative = inhibition
c1ccc(C2CN3CCSC3=N2)cc1 (centres undefined)	3.91%
COc1cc(C(O)C(=O)O)ccc1O (centres undefined)	1.3%
CC(C)[C@@H]1CC[C@@H](C)C[C@@H]1P(=O)(c1ccccc1)c1ccccc1	-24.9%
Fc1ccc(CN(C2=NCCN2)c2c(Cl)cccc2Cl)cc1	-1.11%
N[C@H](C(=O)O)[C@H](Cc1ccccc1)C(=O)O	-1.68%
Nc1ccc(-c2ccc3ccccc3n2)cc1	-16.2%
O=C(O)c1ccccc1Nc1cccc(OCc2ccc3ccccc3n2)c1	-12.1%
O=c1ccn([C@@H]2O[C@H](COP(=O)(O)OP(=O)(O)O)[C@@H](O)[C@H]2O)c(=O)[nH]1	1.68%
CC[C@H](NC(=O)c1c(C)c(-c2ccccc2)nc2ccccc12)c1ccccc1	-13%
O=[N+]([O-])c1cccc2cn[nH]c12	-5.55%
Cn1c(=O)c2[nH]c(-c3ccc(S(=O)(=O)O)cc3)nc2n(C)c1=O	-7.9%
CCCCCCCCCCCCCCSCC(=O)O	3.56%
O=C(O)C1=CCCN(CCON=C(c2ccccc2)c2ccccc2)C1	0.903%
CC(N)=NCCCC[C@@H](N)C(=O)O	-5.05%
CN(C)C(=O)/N=N/C(=O)N(C)C	-0.543%
CC1=C(C(=O)O)N2C(=O)[C@@H](NC(=O)C(N)C3=CCC=CC3)[C@H]2SC1 (some centres undefined)	-5.41%
NC(=O)CC[C@H](N)C(=O)O	-12.4%
c1ccc(C(NCc2cccnc2)(c2ccccc2)c2ccccc2)cc1	-8.51%
O=c1onc2n1-c1cc(Br)ccc1OC2	0.001%
CCCOC(=O)c1c(-c2ccccc2)nc(CC)c(C(=O)SCC)c1CCC	-7.24%
COc1cc(CNC(=O)CCCCCCC(C)C)ccc1O	-4.33%
NCC(O)(CS(=O)(=O)O)c1ccc(Cl)cc1 (centres undefined)	0.766%
O=C(OCCN1CCOCC1)C1(c2ccccc2)CCCCC1	-2.6%
Cc1ccc2c(c1)C(N1CCN(C)CC1)=Nc1cccnc1N2	2.14%
CC(=O)O[C@H]1CC2(C)[C@@H](C[C@@H](O)[C@H]3[C@@]4(C)CC[C@@H](O)[C@@H](C)[C@@H]4CC[C@@]32C)C1=C(CCC=C(C)C)C(=O)O (some centres undefined)	-11.9%
Cn1c(=O)c2c(nc(/C=C/c3cccc(Cl)c3)n2C)n(C)c1=O	5.6%
CC1CCN(CC[C@H]2CCCN2S(=O)(=O)c2cccc(O)c2)CC1	-12.7%
Nc1ccc(N2C(=O)c3ccccc3C2=O)c(Cl)c1	3.33%
O=c1[nH]ccc2c(O)cccc12	-4.98%
